Source: PubChem
Compounds with a hit are over-represented: about 10% of the library has one in this group of screens.
FLuc inh: Photinus pyralis luciferase inhibition; Potency, µM (highest dose often 115 µM), most hits filed as inhibitors; P08659; AID 1347043; 76,000 tested, 2.5% active; purified P. pyralis luciferase, luminescence, biochemical; further: nearly all actives have a fitted effect of over 65% in size
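Luminescence read by CCD imager after adding enzyme (10nM final) to wells holding compound, titrated in qHTS. Substrates 10uM each D-luciferin and ATP; buffer 50mM Tris acetate pH 7.5, 10mM Mg acetate, Tween-20, BSA.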
GPT2 inhibitor: GPT2 alanine aminotransferase inhibition; Q8TD30; Recombinant GPT2, coupled pyruvate oxidase/HRP Amplex Red fluorescence; Potency, µM (series often up to 57.7 µM), hits mostly inhibitors; 100,000 tested, 0.25% active; AID 1671188; further: nearly all actives have a fitted effect of over 60% in size
Target sequence (Q8TD30 whole entry, looked up): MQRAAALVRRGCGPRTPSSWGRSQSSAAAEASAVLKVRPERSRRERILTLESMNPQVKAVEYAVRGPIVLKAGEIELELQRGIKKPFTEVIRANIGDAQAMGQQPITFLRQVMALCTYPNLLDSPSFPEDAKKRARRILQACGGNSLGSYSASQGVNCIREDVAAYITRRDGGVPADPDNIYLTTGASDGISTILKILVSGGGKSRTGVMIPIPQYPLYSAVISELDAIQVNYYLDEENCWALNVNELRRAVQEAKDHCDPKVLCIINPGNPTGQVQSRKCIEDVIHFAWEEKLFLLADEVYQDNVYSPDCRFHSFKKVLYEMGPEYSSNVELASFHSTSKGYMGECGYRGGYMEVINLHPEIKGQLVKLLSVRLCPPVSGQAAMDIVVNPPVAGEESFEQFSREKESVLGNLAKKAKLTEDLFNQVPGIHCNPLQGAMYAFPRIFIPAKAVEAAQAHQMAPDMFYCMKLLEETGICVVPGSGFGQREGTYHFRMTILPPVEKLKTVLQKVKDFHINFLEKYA
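Fluorescence read-out: pyruvate from GPT2 turnover coupled to pyruvate oxidase, HRP and Amplex Red (0.2mM ThPP, 0.2U/mL PO and HRP, 50uM Amplex final). Substrates 250uM a-KG, 2mM L-alanine; enzyme 10ng/uL; 30 min RT.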
HEK293 tox: cytotoxic compounds in HEK 293 cells; HEK 293 viability, ATP luminescence (CellTiter-Glo), 48-72 h; Potency, µM (top dose mostly 115 µM), actives largely listed as inhibitors; 94,000 tested, 6.6% active; AID 1345083; further: nearly all actives have a fitted effect of over 60% in size
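HEK 293 cells seeded at 250 cells/well were exposed to compound for 48 or 72 hr at 37 degree Celsius. Viability taken as ATP content by CellTiter-Glo luminescence.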
NIH3T3 tox: kills NIH 3T3 cells. NIH 3T3 viability, CellTiter-Glo ATP luminescence, 48-72 h. Potency, µM (series often up to 96.7 µM), most hits filed as inhibitors. 94,000 tested, 4.3% active; further: nearly all actives have a fitted effect of over 55% in size
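ATP-dependent luminescence (CellTiter-Glo) served as the viability signal for NIH 3T3 cells treated with compound for 48 or 72 hr at 37 °C.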
NPR1 antag: antagonists of human natriuretic peptide receptor Npr1. 76,000 tested, 1.6% active. P16066. AID 1347048. HEK293 hNpr1 GloSensor cGMP, ANP-stimulated luminescence. Potency, µM (top dose mostly 46.3 µM), actives largely listed as inhibitors; calls by dose curve; further: nearly all actives have a fitted effect of over 60% in size
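HEK293 cells stably expressing human Npr1 and cGMP GloSensor pGS-40F, loaded 2 h with 2% GloSensor reagent, given compound 30 min at room temperature. Luminescence read before and 20 min after 0.1 nM hNppA.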
Each line names hits and unclear results; the compound was inactive in the other large screens. Unless noted, the call rests on the fitted dose curve; in most records, active means well fitted curve in the direction sought with a large enough effect; inconclusive means small, poorly fitted or top-dose-only effect, or another doubt; inactive means no such curve, though single readings can be large; an effect the other way counts as inactive or inconclusive.

CC1=C(C(=O)Nc2ccccc2)C(c2cc(C)ccc2C)N2C(CC(=O)NC(C)C)=CSC2=N1 (centres undefined)	HEK293 tox 39.8µM, NIH3T3 tox inconclusive
COc1ccc(CNC(=O)c2nnn3c2CN(Cc2cccc(Cl)c2)C(=O)CC3)cc1OC	NIH3T3 tox inconclusive
COCC1CN(C)CC12CCN(C(=O)c1cc(Cl)ccc1OC)CC2 (centres undefined)	HEK293 tox inconclusive
COCC1CN(C)CC12CCN(C(=O)Cc1cccc(Cl)c1)CC2 (centres undefined)	HEK293 tox 35µM, NIH3T3 tox inconclusive
COc1ccc(Nc2ccnc(N3CCC(NC(=O)C4CCCC4)CC3)n2)cc1	HEK293 tox 50µM, NIH3T3 tox inconclusive (no result: FLuc inh, NPR1 antag)
CCOc1ccc(NC(=O)Cn2ccn3nc4c(c3c2=O)CC(C)CC4)cc1 (centres undefined)	HEK293 tox 40µM, NIH3T3 tox 32µM
O=C(c1ccco1)N1CC(Oc2ccccc2-c2nc(-c3ccccc3)no2)C1	FLuc inh inconclusive, HEK293 tox 25µM, NIH3T3 tox 32µM
COC1CN(c2cccc(F)c2)C12CCN(S(=O)(=O)c1cccc(F)c1)CC2 (centres undefined)	HEK293 tox 28.2µM, NIH3T3 tox inconclusive (no result: FLuc inh, NPR1 antag)
Cc1cccc(C)c1-c1nnc2ccc(C(=O)N3CCN(C)CC3)cn12	GPT2 inhibitor inconclusive (no result: FLuc inh, NPR1 antag)
COc1ccc(CN2Cc3[nH]cnc3C[C@H]2C(=O)NCc2ccc(Cl)cc2)c2ccccc12	GPT2 inhibitor inconclusive, HEK293 tox inconclusive, NIH3T3 tox inconclusive, NPR1 antag inconclusive
O=[S+]1([O-])NC2(CCN(Cc3ccc(F)cc3)C2)CNc2ccccc21 (centres undefined)	HEK293 tox inconclusive
O=C1c2cc(N3CCOCC3)nc(-c3cnc4[nH]ccc4c3)c2CN1CC1CC1	HEK293 tox inconclusive
COc1cccc(Nc2cnc3ccc(-c4ccc(F)cc4)nn23)c1	GPT2 inhibitor inconclusive, HEK293 tox 100µM, NIH3T3 tox inconclusive
CCCc1noc(CN2C(=O)NC(c3ccccc3OC)C3=C2COC3=O)n1 (centres undefined)	none
COCC(=O)Nc1ccc(-c2noc([C@@H]3CCCN3Cc3ccc(NC(C)=O)cc3)n2)cn1	none
COCCN1CCCCCC(O)c2cc(C(=O)NCCN3CCCCC3)ccc21 (centres undefined)	none
O=C(CCc1ccc2c(c1)CN(C(=O)C1COc3ccccc3O1)CCO2)N1CCOCC1 (centres undefined)	NIH3T3 tox inconclusive (no result: FLuc inh, NPR1 antag)
O=C(NCc1ccccn1)C1CN(C2CCCCC2)C(=O)N1 (centres undefined)	none (no result: FLuc inh, NPR1 antag)
Cc1cc(-c2cc3c(cn2)CN(Cc2ccc(F)c(F)c2)CCN3)ccn1	FLuc inh 40µM, HEK293 tox 71µM, NIH3T3 tox inconclusive
COc1ccc(CN2Cc3[nH]cnc3C[C@H]2C(=O)NC2CCCCC2)c2ccccc12	HEK293 tox inconclusive, NIH3T3 tox 63.1µM
COc1cccc(CN2C[C@@H](CO)[C@H](NC(=O)c3ccccc3)C2)c1	HEK293 tox 35µM, NIH3T3 tox inconclusive
CCN1c2cc(C(=O)Nc3ccc(F)c(C)c3)ccc2C(=O)N2CCCCCC21 (centres undefined)	HEK293 tox 39.8µM, NIH3T3 tox inconclusive
COc1ccccc1C(=O)N1CCCn2nc(C)c(-c3ccccc3N3CCCC3)c21	HEK293 tox 56µM, NIH3T3 tox inconclusive
Cc1ccccc1NC(=O)Cc1c[nH]c2ncc(-c3cnn(C)c3)cc12	HEK293 tox inconclusive, NIH3T3 tox 22µM
O=C(NCc1ccccn1)C1CCN(C(=O)c2ncn3c2COC(c2ccc(F)cc2)C3)CC1 (centres undefined)	FLuc inh 35µM
CCCCCC(=O)Nc1nc2c(s1)C[C@@H]1[C@](C)(CO)[C@H](O)CC[C@@]1(C)[C@@H]2CC(=O)N[C@H](C)c1ccccc1	HEK293 tox 39.8µM, NIH3T3 tox inconclusive
O=C(Nc1ccc(F)cc1)[C@@H]1C[C@@H](c2cccc(C(F)(F)F)c2)N(CC2CCOCC2)C1	HEK293 tox inconclusive, NIH3T3 tox 25µM
COc1cc2c(Nc3ccc(Cl)c(Cl)c3F)ncnc2cc1OCC1C[C@@H]2CN(C)C[C@@H]2C1 (some centres undefined)	none (no result: FLuc inh, HEK293 tox, NIH3T3 tox, NPR1 antag)
COc1ccccc1C(=O)N1CCC(N2C(=O)c3c(c(C)nn3-c3ccccc3)C2C)CC1 (centres undefined)	HEK293 tox 40µM, NIH3T3 tox inconclusive (no result: FLuc inh, GPT2 inhibitor, NPR1 antag)
COc1cccc(C(=O)N[C@H]2[C@H](O)[C@H](O)C[C@@H]2c2ccc(C(F)(F)F)nc2)c1	HEK293 tox inconclusive
CC1=C[C@@H](CNC(=O)CCC(=O)O)[C@H](C(C)C)C[C@H]1Cc1nc2ccc(C)cc2[nH]1	none
O=C(Cc1ccccc1)N1CCCC2(CC(c3ccccc3)=NO2)C1 (centres undefined)	none (no result: FLuc inh, NPR1 antag)
c1cncc(CN2CC[C@H](c3nc4ccccc4[nH]3)C2)c1	HEK293 tox inconclusive
CC(C)NC(=O)c1ccccc1OCC1CCCN(CC2=Cc3ccccc3OC2)C1 (centres undefined)	HEK293 tox 35µM, NIH3T3 tox inconclusive
COc1ccc(-c2noc(CCCC(=O)N3CCCn4nc(-c5ccc(F)cc5)cc4C3)n2)cc1OC	HEK293 tox 32µM, NIH3T3 tox inconclusive (no result: FLuc inh, NPR1 antag)
CCNC(=O)[C@@H]1C[C@H](NC(=O)c2cccc(-c3ccc(F)cc3)c2)CN1C	FLuc inh 35µM, HEK293 tox inconclusive
COc1ccc(C(=O)N[C@@H]2CN(Cc3ccccc3)C[C@H]2CN(C)C)cc1	HEK293 tox 5.62µM, NIH3T3 tox inconclusive (no result: FLuc inh, NPR1 antag)
CC(=O)NCc1nnc2n1C(C(=O)NCC(F)(F)F)CC2 (centres undefined)	none (no result: FLuc inh, NPR1 antag)
Cc1nc(-c2cccc(Cl)c2)n(CC(=O)Nc2cccc(C(C)C)c2)c(=O)c1CCO	HEK293 tox inconclusive, NIH3T3 tox 25.1µM
COc1ccc(CN2Cc3cc(NC(=O)c4ccccc4F)ccc3OC(C)C2=O)c(OC)c1 (centres undefined)	HEK293 tox 35µM, NIH3T3 tox inconclusive
O=[S+]1([O-])NC2(CCN(Cc3cccc4ccccc34)CC2)CNc2ccccc21	HEK293 tox 40µM, NIH3T3 tox inconclusive
CC(C)CN1C(=O)c2cccn2CC1CNC(=O)c1n[nH]c(=O)c2ccccc12 (centres undefined)	none
OC[C@H]1CN(Cc2ccc(-n3ccnc3)cc2)C[C@H]1CN1CCCCC1	HEK293 tox inconclusive, NIH3T3 tox inconclusive
FC1CCN(Cc2cn(Cc3ccccc3)nc2-c2cc3ccccc3o2)CC1	HEK293 tox 32µM, NIH3T3 tox inconclusive
COc1ccccc1-c1cc2c(nc1-c1ccccc1)nc(C(=O)NCCN(C)C)n2C	HEK293 tox inconclusive, NIH3T3 tox 35µM, NPR1 antag inconclusive
